Methyltransferases – Primary Screen for Target Class Profiling of Small Molecule Inhibitors of Methyltransferases; 3.9% of 25,000 active; AID 1745853, 2022; calls only at 40 µM; purified enzyme, MTase-Glo SAH luminescence; active compounds read low; call rule not given here
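Each enzyme was assayed with SAM and its substrate. SAH formation detected by MTase-Glo luminescence; single-point 40 uM screen[…].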
MTase-Glo ctr – detection enzyme interference, methyltransferase counter-screen; shares compounds with Methyltransferases; MTase-Glo coupled enzymes, SAH conversion luminescence, no MTase; Potency, µM (highest dose often 57.3 µM), for the others: at the highest dose activity change, negative = inhibition, hits mostly inhibitors; 6% of 180 active; active means well fitted inhibition curve with a large enough effect; further: potency means the concentration at half of the fitted maximal effect
The depositor's hits bear a star; i = inactive; ? = inconclusive; + = active, no number; [ ] = another dose, or the depositor's remark. The sample as a whole holds a higher share of hits than the screen did. On the % scale 0 is the no-effect control and ±100 the full control effect.

SMILES	Methyltransferases	others
COc1ccc(Cl)cc1NC(=O)N1CCn2c(C)ccc2C1C(C)C (stereo not drawn)	i
CCOc1ccccc1CN1C(=O)c2cc3sccc3n2CC1(C)C(=O)NC1CCC(C)CC1 (stereo not drawn)	i
Cn1c(=O)n(C)c2cc(NS(=O)(=O)c3ccc(N4CCCC4=O)cc3)ccc21	i
CCNc1nc2c(s1)C(c1cccc(F)c1)CC(=O)N2 (stereo not drawn)	+	MTase-Glo ctr=?
Nc1nc(C2CC(O)C2)cc(N2CC(N3CCOCC3)C2)n1 (stereo not drawn)	i
CC1(C)CCC2(C(=O)OC3OC(COC4OC(CO)C(O)C(O)C4O)C(O)C(O)C3O)CCC3(C)C(=CCC4C5(C)CCC(OC6OCC(O)C(O)C6O)C(C)(C)C5CCC43C)C2C1O (stereo not drawn)	i
CC(C)NCC(O)c1ccc(O)c(O)c1 (stereo not drawn)	i
COc1cccc(CN2C(=O)c3cc4occc4n3CC2(C)C(=O)NC2CCCC(C)C2C)c1 (stereo not drawn)	i
CCOCCCNC(=O)C1c2c(n(C)c3ccccc23)SCC(=O)N1CCc1ccsc1 (stereo not drawn)	i
COc1cc2c(cc1OC)CN(CCc1ccc(NC(=O)c3cc(OC)c(OC)cc3NC(=O)c3cnc4ccccc4c3)cc1)CC2	i
COC(=O)c1nc(NC(=O)Cn2nc3c(cc2=O)CCCC3)sc1C(C)C	+	MTase-Glo ctr=-1%
CC(C)CNC(=O)c1ccc2c(=O)n(C)c3nn(Cc4cccc(Cl)c4)c(=O)n3c2c1	i
O=C(O[C@@H]1O[C@H](CO)[C@@H](O)[C@H](O)[C@H]1O)c1ccccc1	i
COc1cccc(CNC(=O)c2cc3n(n2)CC(C)(C(=O)NCc2ccc(C)cc2)N(C)C3=O)c1 (stereo not drawn)	i
O=C(Nc1ccccc1)c1cnc2c(c1)N(C(=O)Cc1ccc(O)cc1)CCC2	+	MTase-Glo ctr=-6%[85.7 µM]
CCCN1C(=O)c2cc(C(=O)N3CCCCC3)nn2CC1(C)C(=O)NC1CCCC1 (stereo not drawn)	i
CC1(C(=O)NC2CCCCCC2)Cn2c(ccc2-c2ccco2)C(=O)N1C1CCCC1 (stereo not drawn)	i
CC1=C[C@@H](CN(CC2CC2)CC2CC2)[C@H](C(C)C)C[C@H]1Cc1nc2ccncc2[nH]1	+	MTase-Glo ctr=35µM*
COC(=O)c1cccc(NC(=O)N2Cc3c(sc4c3CCCC4)-n3cccc3C2c2ccccc2)c1 (stereo not drawn)	i
COc1ccc(-c2n[nH]n3c2nc(=O)c2ccc(C(=O)NCc4ccccc4F)cc23)cc1	i
CSC(=O)OCC1=C[C@@H]2OC(=O)C3=CO[C@@H](O[C@@H]4O[C@H](CO)[C@@H](O)[C@H](O)[C@H]4O)[C@H]1[C@@H]32	+
Cc1ccccc1CSc1nnc2n(CC(C)C)c(=O)c3ccccc3n12	i
c1ccc(-c2cc3c(cn2)NCCN(Cc2ccccn2)C3)cc1	+	MTase-Glo ctr=-5%[85.7 µM]
O=C1c2cc3occc3n2CC(C(=O)NC2CCCCCCC2)(c2ccccc2)N1Cc1ccc(F)cc1 (stereo not drawn)	i
NCc1ccc(Nc2ncc(F)c(Nc3ccccc3)n2)cc1	i
SMILES	Methyltransferases	others
Cc1cccc(N2CCN(C(=O)c3ccc4c(=O)[nH]c5c(C(=O)NC6CCCC6)sc(=S)n5c4c3)CC2)c1C	i
COc1cccc(C2c3cccn3-c3sc4c(c3CN2C(=O)Nc2ccccc2Br)CCCC4)c1 (stereo not drawn)	i
Cc1ccc(C(=O)Cn2nc3n(CCC(C)C)c(=O)c4ccc(C(=O)NC(C)C)cc4n3c2=O)c(C)c1	i
COc1cc2c(Oc3ccc(NC(=O)C4(C(=O)Nc5ccc(F)cc5)CC4)cc3F)ccnc2cc1OCCCN1CCOCC1	i
O=C(O)c1ccc(OC2OC(CO)C(O)C(O)C2O)cc1 (stereo not drawn)	i
COc1ccc(-c2cc(C(O)C3CCCCN3)c3ccccc3n2)cc1 (stereo not drawn)	i
CC1(C(=O)NC2CCCCCCC2)Cn2c(cc3sccc32)C(=O)N1Cc1cccc(Cl)c1 (stereo not drawn)	i
Cc1ccc(NC(=O)N2CCCN(CCn3nc4n(c3=O)CCCC4)CC2)cc1F	i
CC(C)NC(=O)c1ccc2c(=O)n(C3CC3)c3nn(CC(=O)Nc4ccc(Cl)cc4)c(=O)n3c2c1	i
Cc1ccc(NC(=O)Cn2nc3n(CC(C)C)c(=O)c4ccc(C(=O)NC(C)C)cc4n3c2=O)cc1F	i
CN1CCC(N2CC[C@H](c3nc4ccccc4[nH]3)C2)CC1	+	MTase-Glo ctr=-2%[114 µM]
O=C(NCCC1CCN(S(=O)(=O)c2ccccc2)CC1)NCc1ccco1	i
CN(Cc1ccc(-c2ccccc2)cc1)CC1CCCCC1	i
C=C1C(=O)O[C@@H]2/C=C(\C)CC/C=C(\C(=O)O[C@@H]3O[C@H](CO)[C@@H](O)[C@H](O)[C@H]3O)CC[C@@H]12	i
CC(=O)c1c(C)cc(O[C@@H]2O[C@H](CO)[C@@H](O)[C@H](O)[C@H]2O)cc1O	i
Cc1ccc(C)c(N2C(=O)c3cc4sccc4n3CC2(C)C(=O)NC2CCCCCC2)c1 (stereo not drawn)	i
C=C1C(=O)O[C@@H]2/C=C(\C)CC/C=C(/C=O)[C@H](OC)[C@@H](OC(=O)C(C)C)[C@@H]12	i
CCCn1c(=O)c2ccc(C(=O)NC(C)C)cc2n2c(=O)n(Cc3ccc(N4CCCC4=O)cc3)nc12	i
CCOc1ccc(NC(=O)c2cc3n(n2)CC(C)(C(=O)NC2CCCC2)N(CC)C3=O)cc1 (stereo not drawn)	i
COc1ccc(-c2cc(-c3cnn(C)c3)cn3cncc23)cn1	+	MTase-Glo ctr=?
O=C(Nc1ccc2ncnc(N3CCCCC3)c2c1)c1cc(F)ccc1F	+	MTase-Glo ctr=5.4µM*
CCCn1c(=O)c2ccc(Cl)cc2n2c(=O)n(Cc3ccccc3C)nc12	i
O=C(c1ccc2c(=O)nc3c(-c4ccccc4)n[nH]n3c2c1)N1CCN(c2ccc(F)cc2)CC1	i
Cc1nn(-c2ccccc2)c2c1C(C)N(C1CCN([S+](=O)([O-])c3c(C)noc3C)C1)C2=O (stereo not drawn)	i
CCN1C(=O)c2c(C(=O)NCCc3ccco3)ncn2CC1(C)C(=O)NC1CCCC1 (stereo not drawn)	i
SMILES	Methyltransferases	others
O=C(CCc1nnc2n(Cc3ccc(Cl)cc3)c(=O)c3ccccc3n12)NCCCN1CCCC1=O	i
CC1(C(=O)NC2CCCCCCC2)Cc2ccccc2C(=O)N1CCN1CCCCCC1 (stereo not drawn)	i
CN(C)CCNC(=O)c1cc2n(n1)CC(C)(C(=O)NCc1ccc(F)cc1)N(C)C2=O (stereo not drawn)	i
COc1cccc(C(=O)Cn2nc3n(Cc4ccccc4)c(=O)c4ccccc4n3c2=O)c1	i
C1=C(c2nc(-c3ccncc3)cc3c2ccn3Cc2cccnc2)CCOC1	+	MTase-Glo ctr=1%[85.7 µM]
COc1ccc(-c2cc3n(n2)CC(C)(C(=O)NCc2ccccc2OC)N(C2CC2)C3=O)cc1 (stereo not drawn)	i
Cc1cccc(Cn2nc3n(Cc4ccccc4)c(=O)c4ccc(C(=O)NC5CCCC5)cc4n3c2=O)c1	i
CC(C)NC(=O)c1ccccc1OCC1CCCN(Cc2cn(C)c3ccccc23)C1 (stereo not drawn)	+	MTase-Glo ctr=4%
